TRPML1 inh: blocks the human TRPML1 channel | Q9GZU1 | TRPML1-inducible cells, Ca2+ dye fluorescence, FDSS; stronger effect = lower value; inhibition of EC80 agonist-evoked calcium signal | activity change, negative = inhibition, % (test concentration not listed) | actives 0.02% (n = 390,000) | AID 624415; in the data active = activity change below about -50%; inconclusive = between about -30% and that limit;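 note: stimulus is agonist 54-4 at its EC80 concentration; % is set by controls: 0 for no effect and ±100 for the full control effect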
Target sequence (Q9GZU1 whole entry, looked up): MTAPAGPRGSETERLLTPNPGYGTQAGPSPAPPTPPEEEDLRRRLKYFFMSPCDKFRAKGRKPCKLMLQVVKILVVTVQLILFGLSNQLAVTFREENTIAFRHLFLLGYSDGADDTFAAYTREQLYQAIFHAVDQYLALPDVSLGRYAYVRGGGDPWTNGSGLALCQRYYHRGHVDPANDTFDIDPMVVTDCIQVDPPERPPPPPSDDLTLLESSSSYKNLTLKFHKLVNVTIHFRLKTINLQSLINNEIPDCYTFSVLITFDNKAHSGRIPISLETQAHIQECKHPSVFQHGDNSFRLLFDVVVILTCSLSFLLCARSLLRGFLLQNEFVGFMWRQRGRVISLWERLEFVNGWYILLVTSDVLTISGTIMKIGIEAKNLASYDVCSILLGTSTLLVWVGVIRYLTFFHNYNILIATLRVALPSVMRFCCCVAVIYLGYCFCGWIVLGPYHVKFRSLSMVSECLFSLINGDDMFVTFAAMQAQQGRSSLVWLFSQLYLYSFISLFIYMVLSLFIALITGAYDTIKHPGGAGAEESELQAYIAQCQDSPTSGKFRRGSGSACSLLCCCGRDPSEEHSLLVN
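Tet-induced TRPML1-DL cells loaded with Ca8 no-wash calcium dye were read kinetically on FDSS. Compound addition was followed by EC80 agonist 54-4 (4 uM final); inhibition was read over 110 s.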
GRP78 ERSR act: induces the endoplasmic reticulum stress response in human glioma cells | Potency, µM, inactives show at the highest dose activation, hits mostly activators | U87-MG GRP78 promoter luciferase reporter, 16 h | AID 602332 | actives 0.02% (n = 420,000); note: potency is the fitted concentration of half-maximal effect; series mostly up to about 76 µM; % of control where 0% means no effect; nearly all actives have a fitted effect of over 35% in size
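ERSR induction read as luciferase luminescence (Bright-Glo, 10 min at room temperature) in stably transfected human U87-MG glioma cells exposed to compounds for 16 h, using GRP78 as sensor.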
TRPML1 agonist: agonists of human TRPML1 channel. Q9GZU1. TRPML1-expressing cells, Ca2+ dye fluorescence, FDSS. activation, % (concentration not given with the values). actives 0.12% (n = 410,000); in the data active = activation above about 50%; inconclusive = mostly about 30% to 49%; note: 0% is about no effect
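Tetracycline-induced TRPML1-DL cells are seeded and incubated overnight before loading with a no-wash Ca2+ dye and quencher. Agonist activity is taken from the 110 s fluorescence read following compound pin-transfer on an FDSS, before EC80 54-4 challenge.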
Vif-A3F inh: blocks the Vif interaction with APOBEC3F. actives 0.2% (n = 390,000). HeLa A3F-eYFP + Vif (tagged APOBEC3F with the HIV-1 protein that degrades it), YFP fluorescence increase. AID 602313. Potency, µM (titrated, usually from 46.1 µM), for inactives: top-dose activity, negative = active; note: potency is the fitted concentration of half-maximal effect; % of control where 0% means no effect; nearly all actives have a fitted effect of over 65% in size
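HeLa cells stably expressing A3F-eYFP plus Vif, plated and incubated overnight at 37 deg C, then exposed to compounds overnight at 37 deg C. Blocked degradation read as raised yellow fluorescence (Ex 488/Em 500-530).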
12-LOX inh: inhibitors of human 12S-lipoxygenase ALOX12; purified 12hLO, xylenol orange hydroperoxide absorbance; Potency, µM (top dose mostly 108 µM), for inactives: at the highest dose activity change, negative = inhibition, hits mostly inhibitors; actives 1.1% (n = 580,000); AID 1671190; note: potency is the fitted concentration of half-maximal effect; % is set by controls: 0 for no effect and ±100 for the full control effect
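Purified human 12hLO at 150 nM in 25 mM Hepes, 0.01% Triton X-100, pH 7.0, preincubated 15 min at room temperature with compound. Reaction started with 40 uM arachidonic acid, 30 min at room temperature. Hydroperoxide measured by Fe-xylenol orange, 573/405 nm absorbance ratio.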
Vif-A3G inh: blocks the Vif interaction with human APOBEC3G. Q9HC16. HeLa A3G-eYFP + Vif (tagged APOBEC3G with the HIV-1 protein that degrades it), YFP fluorescence, overnight. Potency, µM (top dose mostly 46.1 µM), for inactives: at the highest dose activity, negative = active, actives largely listed as inhibitors. actives 0.076% (n = 410,000). AID 602310; note: potency is the fitted concentration of half-maximal effect; % is set by controls: 0 for no effect and ±100 for the full control effect; nearly all actives have a fitted effect of over 60% in size
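HeLa cells stably expressing Vif and C-terminally eYFP-tagged A3G, seeded overnight at 37 deg C, then exposed to compound by pintool overnight at 37 deg C. Rise in yellow fluorescence (Ex 488/Em 500-530, Acumen) marks blocked Vif-driven A3G degradation.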
Active calls of the source: *; i = inactive; ? = inconclusive; . = no result shown; ! = a repeat was not active; [ ] = dose if it differs, or a comment. This is a sample that favours compounds with a hit; in the whole collection about 1.3% have one here. Unless noted, calls come from the whole dose curve; as a rule, active = well fitted curve in the direction sought with a large enough effect; inconclusive = small, poorly fitted or top-dose-only effect, or another doubt; inactive = no such curve, though single readings can be large; an effect the other way counts as inactive or inconclusive.

SMILES	TRPML1 inh	GRP78 ERSR act	TRPML1 agonist	Vif-A3F inh	12-LOX inh	Vif-A3G inh
Cc1nn(-c2cccc(Cl)c2)c2nc(-c3ccco3)cc(C(=O)O)c12	17.7	-2.4%	-0.2	-10.0%	39.8µM*	-0.9%
Cc1ccc(-c2ccnc(=S)[nH]2)cc1C	.	.	.	.	2.51µM*	.
CCC1S/C(=N/N=C/c2ccco2)N(Cc2ccccc2C)C1=O (stereo not drawn)	9.2	-4.8%	6.7	10.2%	?	-14.7%
Cn1c(COc2ccc(C(C)(C)C)cc2)n[nH]c1=S	.	.	.	.	35.5µM*	.
Cc1ccc(-c2cc(C(=O)N3CCCCC3)c3cc(Br)ccc3n2)o1	.	.	.	.	8.91µM*	.
CCN(CC)S(=O)(=O)N1CCCC(c2nc3ccccc3o2)C1 (stereo not drawn)	.	.	.	.	31.8%	.
Cc1ccc2occ(/C=N/NC(=O)c3ccc(Cl)cc3)c(=O)c2c1	-7.3	-0.3%	0.0	-21.6%	0.3%	0.7%
O=S(=O)(c1ccc(NC(=S)NC23CC4CC(CC(C4)C2)C3)cc1)N1CCCCC1	1.9	-5.3%	-0.2	6.5%	44.7µM*	4.0%
O=[N+]([O-])c1ccc(C2=NN(c3ccccc3)C(c3ccco3)C2)cc1 (stereo not drawn)	4.2	0.0%	55.0*	i	-62.0%	?
C/C(=N\NC(=O)Cc1ccccc1)c1ccc(Br)s1	-1.6	0.7%	-1.2	-2.8%	0.0%	-2.2%
Cc1ccc(/C=C(\C#N)C(=O)Nc2ccc(Br)cc2)o1	0.1	.	0.4	.	5.5%	.
O=C(C1=C(O)C(=O)N(CC2CCCO2)C1c1ccc(Cl)cc1Cl)c1ccco1 (stereo not drawn)	5.4	-3.6%	-0.5	0.8%	39.8µM*	-10.0%
COc1ccc(-c2nc(S(=O)(=O)c3ccc4c(c3)OCCO4)c(N3CCOCC3)o2)cc1	.	.	.	.	16.3%	.
Cc1cc2nc(/C(C#N)=C\c3ccc(O)c(I)c3)[nH]c2cc1C	.	.	.	.	3.6%	.
COc1ccc(C2C(C(C)=O)=C(O)C(=O)N2c2nc3ccccc3s2)cc1OC (stereo not drawn)	-17.5	-1.1%	0.4	2.9%	44.7µM*	-0.1%
O=C(Nc1cccc(OCC2CCCO2)c1)C1CCCCC1 (stereo not drawn)	.	.	.	.	-2.0%	.
Cc1nn(-c2ccccc2)cc1C(c1c(N)[nH]c(=S)[nH]c1=O)c1c(N)[nH]c(=S)[nH]c1=O	-2.2	-1.6%	0.0	10.4%	6.31µM*	1.0%
CCCCN1C(=O)C2Cc3c([nH]c4ccccc34)CN2C1=S (stereo not drawn)	-1.6	2.3%	5.3	-527.7%	-17.7%	8.91µM*
Cn1c(-c2ccccc2)c(C(=O)CCl)c2ccccc21	-1.9	-16.4%	-0.3	-5.9%	-26.1%	-27.3%
O=C(O)C1=C[C@H](c2ccc(Br)cc2)C[C@H](OCCCCO)O1	1.4	-3.2%	-0.4	4.5%	35.5µM*	4.7%
Cc1ccc(S(=O)(=O)N(C(=O)c2ccco2)c2cc3sc(=O)oc3c3ccccc23)cc1	12.6	-2.0%	2.8	7.7%	28.2µM*	-8.6%
CC(C)NC(=S)NC(=O)c1ccc(-c2ccccc2)cc1	-11.2	4.2%	15.4	-3.3%	15.8µM*	-4.1%
Cc1ccc(NC(=O)CSc2nc3ccc(S(=O)(=O)N4CCOCC4)cc3[nH]2)cc1Cl	.	.	.	.	-38.3%	.
CCS(=O)(=O)c1ncc(Cl)c(C(=O)N(Cc2ccccc2)C2CCS(=O)(=O)C2)n1 (stereo not drawn)	.	.	.	.	-5.2%	.
COc1cccc([S+](=O)([O-])N2CCn3c(nn(-c4ccc(Cl)cc4)c3=O)C2)c1	.	.	.	.	2.8%[6.33 µM]	.
SMILES	TRPML1 inh	GRP78 ERSR act	TRPML1 agonist	Vif-A3F inh	12-LOX inh	Vif-A3G inh
COC(=O)c1ccc(/C=C/c2nc3ccc(OC)cc3s2)cc1	.	.	.	.	-46.1%	.
COc1ccc(C2C(C(C)=O)=C(O)C(=O)N2c2nccs2)cc1OC (stereo not drawn)	26.9	-3.8%	0.8	-1.0%	-33.7%	0.1%
CC(=O)/C=N/Nc1ccccc1	-0.9	-6.0%	-0.2	-1.5%	-3.6%	0.3%
CC(N)CC(C)(C)c1ccccc1 (stereo not drawn)	.	.	.	.	-6.2%	.
CCOC(=O)c1cc(S(=O)(=O)Nc2ccccc2)[nH]n1	-5.6	-1.0%	0.0	-8.3%	-14.6%	1.8%
Cc1ccc2c(Cl)c(Cc3ccccc3)c(=S)[nH]c2n1	33.6	-0.5%	2.3	0.8%	31.6µM*	-6.8%
COCCSc1ccccc1C(=O)Nc1nnc(C)s1	29.7	-2.5%	-0.4	1.6%	11.2µM*	-0.7%
COc1ccccc1N1CCN(c2ccc3cc(S(=O)(=O)N4CCCCC4)ccc3n2)CC1	-18.8	-4.5%	96.0*	-25.1%	3.8%	2.2%
O=C(NCc1ccc(CN2CCCCC2)cc1)c1ccc(C(F)(F)F)nc1	.	.	.	.	37.9%	.
O=C(CSc1ccc2ccccc2c1)c1ccc2c(c1)CCC2	.	.	.	.	35.5µM*	.
CC1CN(Cc2ccccc2)c2ccccc2NC1=S (stereo not drawn)	38.1	-2.0%	2.7	-2.3%	35.5µM*	-7.7%
CCOC(=O)Nc1ccc2c(c1)C(=NNC(=S)NC)c1ccccc1-2	9.3	1.7%	0.6	?	39.8µM*	-13.4%
Cc1ccc(N2NC3(CCCCCC3)NC2=S)cc1	.	.	.	.	1µM*	.
CC(C)CC[n+]1ccccc1/C=C/c1ccc(N(C)C)cc1	-0.6	-11.0%	?	7.94µM*	-18.8%	10µM*
COc1ccc2c(-c3ccccc3)cc(N3CCOCC3)nc2c1	9.7	-3.6%	3.2	-4.2%	1.78µM*	?
CSc1ccccc1C(=O)Nc1ccc(F)c(F)c1	.	.	.	.	-28.1%	.
Cn1c(-c2ccc(Br)cc2)cnc1NCc1ccc(C#N)cc1	-26.7	-4.1%	0.0	2.0%	2.51µM*	-11.1%
CCOc1ccc(NC2=NCCC(=O)N2Cc2cccs2)cc1	-0.5	-0.8%	0.2	-10.1%	-5.9%	2.4%
COc1cc(/C=C(\CC(=O)O)c2nc3ccccc3s2)cc(OC)c1O	2.1	1.3%	-0.5	9.0%	35.5µM*	1.3%
Cc1cccc(C(=O)NC(=S)NCc2ccccc2)c1	7.5	0.6%	1.9	?	?	-0.8%
